Calls of active or inactive are those of the source. The calls were made as follows: active = hit-call score of the fitted dose curve at least 0.9, where 1 is the maximum; inactive = score below 0.9.
Assay: BSK_3C_Vis: BioMAP Diversity Plus: 3C Assay for Morphology Visualization (AID 2283025);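 also: fitted both ways so gain or loss versus DMSO counts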
Settings: primary human endothelial cells (HUVEC)
Procedure: BSK_3C is a cell-based, multiplexed-readout assay that uses umbilical vein endothelium, a human vascular primary cell, with measurements taken at 24 hours after chemical dosing in a 96-well plate.BSK_3C_Vis is an assay component measured in the BSK_3C assay. It measures NA related to cell morphology using light microscopy technology.Data from the assay component BSK_3C_Vis was analyzed into 1 assay endpoint. This assay endpoint, BSK_3C_Vis, was analyzed with bidirectional fitting relative to DMSO as the negative control and baseline of activity. Using a type of morphology reporter, gain or loss-of-signal activity can be used to understand changes in the background control. Furthermore, this assay endpoint can be referred to as a secondary readout, because this assay has produced multiple assay endpoints where this one serves a background control function. To generalize the intended target to other relatable targets, this assay endpoint is annotated to the cell morphology intended target family, where the subfamily is cell conformation.
The levels of cell surface (or secreted, indicated by the prefix "s") biomarker endpoints were measured by ELISA. Overt cytotoxicity to cells in confluent adherent cultures (all systems other than the BT system) was assessed by measuring total protein levels using sulforhodamine B (SRB) staining in parallel cultures at the time of biomarker measurements, indicated as SRB endpoints. For proliferation assays for adherent cell types, individual cell types are cultured at sub-confluence and relative cell numbers quantified by SRB staining at time points optimized for each system (48 h: 3C and CASM3C systems; 72 h: BT and HDF3CGF systems; 96 h: SAg system). SRB was performed by staining cells with 0.1% SRB after fixation with 10% TCA and reading wells at 560 nm.Viability and proliferation of PBMC (T cells) was quantified by Alamar Blue reduction for the SAg and BT systems. For PBMC viability (referred to as PBMC Cytotoxicity within the assay endpoint names), cells were plated (75,000/well in a 96-well plate) and then chemical samples added for 1 h before addition of activators, SEB and TSST-1 (20 ng/mL final concentration each). Cells were incubated for 90 h. Then, Alamar Blue (20 uL/well) (Invitrogen, Cat DAL1100) was added for 6 h, and the plates were read with a fluorescence microplate reader at 546/580 nm (excitation/emission). For PBMC proliferation, cells were plated and activated as above but incubated for only 16 h prior to addition of Alamar Blue. Plates were read after 6 h.

outcome, inactive:
CC(C)COC(=O)CCCCC(=O)OCC(C)C
COC(=O)CCC(=O)OC
CC(N)=O
Nc1nc(=S)c2[nH]cnc2[nH]1
O=[Si]=O
Cn1cnc2c1c(=O)[nH]c(=O)n2C
CC(=O)O[C@]1(C(C)=O)CC[C@H]2[C@@H]3C=C(Cl)C4=CC(=O)[C@@H]5C[C@@H]5[C@]4(C)[C@H]3CC[C@@]21C
CC(=O)S[C@H](C(=O)N[C@H]1Cc2ccccc2[C@H]2CCC[C@@H](C(=O)O)N2C1=O)C(C)C
CC(=O)[C@@]1(O)CC[C@H]2[C@@H]3CCC4=CC(=O)CC[C@]4(C)[C@H]3CC[C@@]21C
Cc1cn([C@H]2C=C[C@@H](CO)O2)c(=O)[nH]c1=O
C=CCCCCCCCCCCCC
Cc1occc(=O)c1O
c1ccc2occc2c1
CC(=O)OCC(COC(C)=O)OC(C)=O
Cc1cc(Cc2ccc(N)c(C)c2)ccc1N
CC(C)c1cccc(C(C)C)c1NC(=O)NS(=O)(=O)c1cc(C(C)(C)O)co1
N[C@@H](Cc1c[nH]c2ccccc12)C(=O)O
CCCCCCCCCCCCCCCCO
O=C(O)CC(O)(CC(=O)O)C(=O)O
CC(C)(O)c1ccc(CNC(=O)c2cccnc2Oc2ccc(F)cc2)cc1
CCCC[C@H]1CN(CC2CCOCC2)C(=O)OC12CCN(C1(C)CCN(C(=O)c3c(C)ncnc3C)CC1)CC2
S=c1[nH]c2ccccc2s1
CC(=O)O
O=C(Oc1ccccc1)c1cccc(C(=O)Oc2ccccc2)c1
NCCOCCOCCN
CN(C)C(=O)NC1(c2ccccc2)CCN(CC[C@@]2(c3ccc(F)c(F)c3)CN(C(=O)c3ccccc3)CCO2)CC1
CC(COCC(C)OC(=O)c1ccccc1)OC(=O)c1ccccc1 (stereo not given)
CCCCC(CC)COC(=O)CCCCCCCC(=O)OCC(CC)CCCC (stereo not given)
O=C1NC(=O)C(c2ccccc2)(c2ccccc2)N1
NC(=Nc1ccccc1)Nc1ccccc1
CC(=O)OC1CC(C)OC(C)O1 (stereo not given)

AC50, active:
CSc1ccc(Oc2ccc(S(N)(=O)=O)cc2CN(C)C)cc1C 39 µM
O=C1c2c(O)cccc2Cc2cccc(O)c21 39 µM
CCCCCCC(C=O)=Cc1ccccc1 37.5 µM
CC(C)OC(=O)C(C)(C)Oc1ccc(C(=O)c2ccc(Cl)cc2)cc1 39 µM
CCN(CC)CCOc1ccc(C(=C(Cl)c2ccccc2)c2ccccc2)cc1 6.1 µM
O=C(N[C@@H](c1ccccc1)[C@@H]1CCCCN1)c1cccc(C(F)(F)F)c1Cl 13.7 µM
CCCCC(CC)COP(=O)(OCC(CC)CCCC)OCC(CC)CCCC (stereo not given) 13.7 µM
Cc1c(C)c2c(c(C)c1O)CCC(C)(COc1ccc(CC3SC(=O)NC3=O)cc1)O2 (stereo not given) 20 µM
O=C1OC(c2ccc(O)cc2)(c2ccc(O)cc2)c2ccccc21 37.5 µM
